The text below walks through data of PubChem BioAssay (NCI).

What all share (test): NCI-60 one-dose screen, 48 h (100 = growth as untreated, 0 = no growth, -100 = all killed)
Holding throughout (settings): 10 µM unless noted

In experiment [1] the test system is NCI-H23 lung.
For experiment [2], the system named is NCI-H226 lung.
The subject of experiment [3] is NCI-H322M lung.
For experiment [4], the system named is HOP-62 NSCLC.
In experiment [5] the test system is NCI-H460 lung.
In experiment [6] the test system is HOP-92 NSCLC.
The test system of experiment [7] is NCI-H522 lung.
For experiment [8], the system named is A549/ATCC NSCLC.
Experiment [9] concerns 786-0 renal.
The subject of experiment [10] is COLO 205 colon.

The panel holds about 83,000 compounds, 20% with a hit somewhere; the sample as a whole holds those more often.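 Note: values are percent growth. 100 is the growth of untreated cells, values between 100 and 0 indicate rising inhibition; between -100 and 0 indicates cell death.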 Values without a mark were called inactive. Calls of active or inactive are those of the source. The calls were made as follows: active = growth percent below 10; inactive = the rest.

Regarding `Cc1cccnc1NC1OC(=O)c2ccccc21` (centres undefined), the growth in experiment [1] is 100%; in experiment [2], 98.6%; in experiment [3] it was 96.2%; in experiment [4], 99.7%; in [5], 105%; in experiment [6], 119%. The growth in experiment [7] was 88.6%; in experiment [8] it was 96.2%; in experiment [9], 99.6%; in experiment [10], 101%.

As to `CC(O)C(F)(F)C(F)(F)C(F)(F)F` (centres undefined), the growth in experiment [1] was 111%; in experiment [2] it was 102%; in experiment [3], 114%; in experiment [4], 104%; in experiment [5] it was 110%; in experiment [6], 117%. Also, the growth is 93.8% in [7], 110% in [8], 102% in experiment [9] and 116% in experiment [10].

For `c1ccc2[nH]c(Cc3nc4ccccc4[nH]3)nc2c1`, the growth is 107% in [1]; 112% in [2]; 93.1% in [3]; 99.2% in experiment [4]; 111% in [5]; 85% in [6]. Also, the growth in [7] was 103%; in experiment [8], 103%; in experiment [9] it was 117%; in [10], 105%.

For `CCOc1ccccc1NC(=O)CCl`, the growth in [1] was 71.4%; in [2] it was 86.3%; in experiment [3], 107%; in experiment [4], 99.8%; in experiment [5], 97.3%; in experiment [6], 103%. Besides, the growth in [7] was 56.1%; in experiment [8], 100%; in experiment [9], 108%; in [10], 104%.

Take `NC(=O)OCCO`: the growth was 99.3% in experiment [1]; 99.5% in experiment [2]; 97% in experiment [3]; 105% in [4]; 110% in experiment [5]; 102% in experiment [6]. For the same compound, the growth in experiment [7] was 96.1%; in [8], 99.7%; in experiment [9] it was 95%; in experiment [10], 113%.

`Nc1ncnc(Nc2ccc(C(F)(F)F)cc2)n1`: the growth in experiment [1] is 100%; in [2], 103%; in experiment [3], 102%; in [4], 103%; in experiment [5], 106%; in experiment [6], 76.7%. Also, the growth in experiment [7] is 98.5%; in [8], 93.6%; in experiment [9], 97.7%; in [10] it was 108%.

For `Oc1cccnc1CN1CCCC1`, the growth in [1] is 100%; in experiment [2], 97.9%; in experiment [3] it was 102%; in experiment [4], 111%; in experiment [5], 107%; in [6], 79.7%. The results for the growth in experiment [7], in experiment [8] and in [10] were 97.1%, 98.2% and 103%, respectively.

In the case of `CC(=O)N(CCCCCCN(C(C)=O)C(C)=O)C(C)=O`, the growth in experiment [1] was 108% [100 µM]; in experiment [2] it was 101% [100 µM]; in experiment [3], 108% [100 µM]; in experiment [4], 112% [100 µM]; in [5], 109% [100 µM]; in [6], 106% [100 µM]. The figures for the growth in experiment [8] and in experiment [9] were 106% [100 µM] and 96% [100 µM], respectively.

For the compound `O=C1C=C[C@H](O)[C@@]2(CO)O[C@@H]12`, the growth is 93.1% in experiment [1]; 71.3% in experiment [2]; 114% in experiment [3]; 126% in experiment [4]; 121% in experiment [5]; 64.6% in experiment [6]. Further, the growth was 144% in experiment [8] and 102% in experiment [9].

Turning to `O=C1CSc2ccccc2N1`, the growth in experiment [1] is 99.8%; in experiment [2] it was 111%; in experiment [3], 109%; in [4], 101%; in [5], 107%; in experiment [6], 83.9%. For the same compound, the growth in experiment [7] was 104%; in experiment [8], 96.5%; in experiment [9], 117%; in experiment [10] it was 108%.

Regarding `CCCCn1cnc2c(=O)[nH]cnc21`, the growth in experiment [1] is 106%; in experiment [2], 107%; in experiment [3] it was 104%; in [4], 105%; in experiment [5], 119%; in experiment [6] it was 89.3%. The growth in [7] is 98.6%; in experiment [8], 107%; in experiment [9], 105%; in [10], 111%.

In the case of `CCCCCCCCCc1ccc(OC(C)=O)cc1`, the growth in experiment [1] is 105%; in experiment [2], 99.7%; in [3], 96.8%; in experiment [4] it was 113%; in experiment [5], 103%; in experiment [6], 98.2%. The growth in experiment [7] was 99.4%; in [8], 98.9%; in experiment [9], 101%; in experiment [10], 113%.

As to `CCCC1OC(c2ccco2)OCC1CC` (centres undefined), the growth in experiment [1] was 96.8%; in experiment [2], 111%; in [3], 102%; in [4], 105%; in experiment [5], 113%; in [6] it was 105%. Besides, the growth is 80.5% in [7], 87.5% in experiment [8], 105% in experiment [9] and 106% in experiment [10].

As to `NC(CSSCC(N)C(=O)O)C(=O)O` (centres undefined), the growth in experiment [1] is 20.2%; in experiment [2], -9.33% (active); in experiment [3] it was 36.6%; in experiment [4], 15.7%; in [5] it was 42.5%; in experiment [6], 17.3%. Moreover, the growth in [7] was -6.34% (active); in experiment [8] it was 36.7%; in experiment [10] it was -19.2% (active).

With `NC(=O)c1cc2c3ccccc3ccn2c1-c1ccccc1`, the growth was 18.7% in experiment [1]; 23.3% in experiment [2]; 46.3% in experiment [3]; 24.3% in [4]; 0.187% (active) in [5]; 32.7% in experiment [6]. The growth in experiment [7] was 53.1%; in experiment [8] it was 22.8%; in experiment [9], 17.4%; in [10], -13.2% (active).
